In ChEMBL document CHEMBL1961873, “Compounds: GSK PKIS; Assays: Nanosyn kinase panel” (2012):

molecular target: Serine/threonine-protein kinase SIK1 (Homo sapiens) (UniProt P57059); conditions: at 1 µM;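 note: mean inhibition value from the GSK PKIS profiling set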
Sequence (P57059 whole entry): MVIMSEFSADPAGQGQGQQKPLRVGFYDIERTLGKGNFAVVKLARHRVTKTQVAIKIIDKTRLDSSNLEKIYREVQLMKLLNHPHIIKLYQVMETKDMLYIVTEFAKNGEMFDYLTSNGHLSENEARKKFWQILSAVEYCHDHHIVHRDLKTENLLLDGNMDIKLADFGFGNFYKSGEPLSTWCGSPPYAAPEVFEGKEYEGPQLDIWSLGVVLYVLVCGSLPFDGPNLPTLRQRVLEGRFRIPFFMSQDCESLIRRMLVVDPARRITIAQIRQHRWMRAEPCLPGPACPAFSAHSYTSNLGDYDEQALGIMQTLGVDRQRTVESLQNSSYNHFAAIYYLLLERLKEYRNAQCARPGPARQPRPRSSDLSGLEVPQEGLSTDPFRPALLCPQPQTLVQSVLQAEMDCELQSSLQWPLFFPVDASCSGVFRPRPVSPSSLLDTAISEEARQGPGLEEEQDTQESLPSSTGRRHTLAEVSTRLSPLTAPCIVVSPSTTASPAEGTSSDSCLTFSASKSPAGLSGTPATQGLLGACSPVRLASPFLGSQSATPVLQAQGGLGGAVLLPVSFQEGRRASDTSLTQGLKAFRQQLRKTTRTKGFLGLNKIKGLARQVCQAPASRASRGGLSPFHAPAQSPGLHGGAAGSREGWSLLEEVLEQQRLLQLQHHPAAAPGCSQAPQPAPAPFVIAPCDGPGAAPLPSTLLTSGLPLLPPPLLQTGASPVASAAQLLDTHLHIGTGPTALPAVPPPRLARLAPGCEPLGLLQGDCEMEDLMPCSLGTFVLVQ

| SMILES | inhibition [%] |
| --- | --- |
| NC(=O)c1cc(-c2ccncc2)cc(-c2ccccc2)c1N | 24 |
| COc1cc2ncn(-c3cc(OCc4cccs4)c(C(N)=O)s3)c2cc1OC | 23.7 |
| COc1ccc(C2=C(N3CCc4ccccc43)C(=O)NC2=O)cc1 | 8.47 |
| NS(=O)(=O)c1ccc(N/N=C2\C(=O)Nc3ccc(C(=O)NCCCn4ccnc4)cc32)cc1 | 13.9 |
| O=C(Nc1n[nH]c2nc(-c3ccc(O)cc3)c(Br)cc12)C1CC1 | 17.1 |
| Clc1ccc(CNc2nccc(-c3cnn4ncccc34)n2)cc1 | 1.65 |
| CS(=O)(=O)CCNCc1ccc(-c2ccc3ncnc(Nc4ccc(OCc5ccccc5)c(Br)c4)c3c2)o1 | 8.17 |
| c1ccc(Oc2ccc(Nc3ncc(-c4ccccc4)o3)cc2)cc1 | 3.12 |
| Cc1ccc(NC(=O)c2ccoc2)cc1-c1ccc(C(=O)NCC2CC2)cc1 | 0.11 |
| C/C(Nc1ccc(S(N)(=O)=O)cc1)=C1/C(=O)Nc2ccccc21 | -0.38 |
| Fc1ccc(-c2c(-c3ccncc3)nc3n2CCS3)cc1 | 7.55 |
| O=C(Nc1ccc(Oc2ccc3[nH]c(NC(=O)c4ccccc4)nc3c2)cc1)Nc1cc(C(F)(F)F)ccc1F | 9.55 |
| O=C1NC(=O)C(c2cccc(Cl)c2)=C1Nc1ccc(Cl)c(C(=O)O)c1 | 5.1 |
| NS(=O)(=O)c1ccc(Nc2cc(-c3ccc(O)c(F)c3)n[nH]2)cc1 | -0.79 |
| COC(=O)Nc1nc2ccc(Sc3ccc(NC(=O)Nc4cc(C(F)(F)F)ccc4F)cc3)cc2[nH]1 | 0.98 |
| Cc1nnc(-c2ccc(C)c(-c3ccc(C(=O)NCc4ccc(Cl)cc4)cc3)c2)o1 | 7.21 |
| COc1ccc2ncn(-c3cc(O[C@H](C)c4ccccc4Cl)c(C(N)=O)s3)c2c1 | 11.2 |

| SMILES | inhibition [%] |
| --- | --- |
| COc1cc(N2CCN(C(C)C)CC2)ccc1Nc1nc(Nc2ccc(F)cc2C(=O)NC[C@@H](O)CO)c2cc[nH]c2n1 | 9.27 |
| NS(=O)(=O)c1ccc(N/N=C2\C(=O)Nc3ccc(-c4cnco4)cc32)cc1 | 14.3 |
| CN1CCN(CCCNc2nc3ccc(Oc4ccc(NC(=O)Nc5cc(C(F)(F)F)ccc5F)cc4)cc3[nH]2)CC1 | 3.99 |
| Fc1ccc(-c2ncn(C3CCNCC3)c2-c2ccnc(Oc3ccc(Oc4ccccc4)cc3)n2)cc1 | 12.8 |
| COc1cc(Nc2ncc3c(C)nc(-c4cccc(Oc5ccccc5)c4)n3n2)cc(OC)c1OC | 10.1 |
| CCc1ccc(Oc2nccc(-c3c(-c4ccc(F)cc4)ncn3C3CCNCC3)n2)cc1 | 14.7 |
| Cc1ccc(C(=O)NC(C)C)cc1-c1ccc(C(=O)NCC2CC2)cc1 | -1.49 |
| COc1cccc(-n2cnc3c(N/N=C/c4ccncc4)ncnc32)c1 | 12 |
| Fc1ccc(-c2ncn(C3CCNCC3)c2-c2ccnc(Oc3ccc4c(c3)OCO4)n2)cc1 | 6.9 |
| O=C(NCC1CC1)c1ccc(-c2cccc(C(=O)NC3CC3)c2)cc1 | 4.41 |
| C#Cc1cccc(Nc2ncnc3ccc(OCCCCNCCS(C)(=O)=O)cc23)c1 | 38.7 |
| NCc1ccc(-n2c(-c3nonc3N)nc3cnccc32)cc1 | 11.6 |
| O=C(Nc1n[nH]c2cc(-c3ccccc3)ccc12)C1CC1 | 9.28 |
| CCS(=O)(=O)c1ccc(OC)c(Nc2ncc(-c3cccc(-c4ccccc4F)c3)o2)c1 | 2.58 |
| CNC(=O)c1cncc(/C=C/c2c(C)cccc2C)c1 | 76 |
| CCC(=O)Nc1ccc(C)c(-c2ccc(C(=O)NCC3CC3)cc2)c1 | 5.28 |
| c1ccc(-c2n[nH]cc2-c2ccnc(-c3ccc(OCCN4CCOCC4)cc3)c2)nc1 | -2.45 |

molecular target: Serine/threonine-protein kinase SIK2 (Homo sapiens) (UniProt Q9H0K1); conditions: at 0.1 µM
Sequence (Q9H0K1 whole entry, looked up): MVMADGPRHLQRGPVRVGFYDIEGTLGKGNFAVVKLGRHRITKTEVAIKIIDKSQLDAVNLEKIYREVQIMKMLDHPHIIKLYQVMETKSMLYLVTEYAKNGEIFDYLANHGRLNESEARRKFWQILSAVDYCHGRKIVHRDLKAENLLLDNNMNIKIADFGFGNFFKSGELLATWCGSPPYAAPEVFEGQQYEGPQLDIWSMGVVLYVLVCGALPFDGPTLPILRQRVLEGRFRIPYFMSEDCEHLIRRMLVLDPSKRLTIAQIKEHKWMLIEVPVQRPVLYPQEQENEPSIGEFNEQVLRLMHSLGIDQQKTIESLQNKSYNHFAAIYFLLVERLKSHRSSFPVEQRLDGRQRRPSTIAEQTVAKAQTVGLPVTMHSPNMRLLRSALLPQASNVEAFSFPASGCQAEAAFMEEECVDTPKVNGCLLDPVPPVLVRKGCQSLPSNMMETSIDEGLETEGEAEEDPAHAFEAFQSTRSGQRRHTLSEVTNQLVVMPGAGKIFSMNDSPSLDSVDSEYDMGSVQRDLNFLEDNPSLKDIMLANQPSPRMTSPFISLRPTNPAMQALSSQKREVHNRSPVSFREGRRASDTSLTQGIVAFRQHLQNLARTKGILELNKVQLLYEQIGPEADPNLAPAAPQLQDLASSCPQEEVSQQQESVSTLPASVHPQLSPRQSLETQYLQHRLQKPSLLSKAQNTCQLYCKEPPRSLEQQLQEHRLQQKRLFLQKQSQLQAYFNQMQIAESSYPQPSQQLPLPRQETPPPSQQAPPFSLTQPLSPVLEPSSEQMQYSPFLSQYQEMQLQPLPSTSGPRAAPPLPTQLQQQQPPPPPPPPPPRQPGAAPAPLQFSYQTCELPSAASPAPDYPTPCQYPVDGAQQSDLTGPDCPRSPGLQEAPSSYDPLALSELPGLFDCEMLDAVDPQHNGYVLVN

| SMILES | inhibition [%] |
| --- | --- |
| NC(=O)c1cc(-c2ccncc2)cc(-c2ccccc2)c1N | 7.44 |
| COc1cc2ncn(-c3cc(OCc4cccs4)c(C(N)=O)s3)c2cc1OC | 6.37 |
| COc1ccc(C2=C(N3CCc4ccccc43)C(=O)NC2=O)cc1 | 6.36 |
| NS(=O)(=O)c1ccc(N/N=C2\C(=O)Nc3ccc(C(=O)NCCCn4ccnc4)cc32)cc1 | 9.61 |
| O=C(Nc1n[nH]c2nc(-c3ccc(O)cc3)c(Br)cc12)C1CC1 | 14.2 |
| Clc1ccc(CNc2nccc(-c3cnn4ncccc34)n2)cc1 | 4.14 |
| CS(=O)(=O)CCNCc1ccc(-c2ccc3ncnc(Nc4ccc(OCc5ccccc5)c(Br)c4)c3c2)o1 | 4.6 |
| c1ccc(Oc2ccc(Nc3ncc(-c4ccccc4)o3)cc2)cc1 | 1.87 |
| Cc1ccc(NC(=O)c2ccoc2)cc1-c1ccc(C(=O)NCC2CC2)cc1 | 5.39 |
| C/C(Nc1ccc(S(N)(=O)=O)cc1)=C1/C(=O)Nc2ccccc21 | -6.72 |
| Fc1ccc(-c2c(-c3ccncc3)nc3n2CCS3)cc1 | 5.11 |
| O=C(Nc1ccc(Oc2ccc3[nH]c(NC(=O)c4ccccc4)nc3c2)cc1)Nc1cc(C(F)(F)F)ccc1F | 6.29 |
| O=C1NC(=O)C(c2cccc(Cl)c2)=C1Nc1ccc(Cl)c(C(=O)O)c1 | 10.7 |
| NS(=O)(=O)c1ccc(Nc2cc(-c3ccc(O)c(F)c3)n[nH]2)cc1 | -6.2 |
| COC(=O)Nc1nc2ccc(Sc3ccc(NC(=O)Nc4cc(C(F)(F)F)ccc4F)cc3)cc2[nH]1 | 4.86 |
| Cc1nnc(-c2ccc(C)c(-c3ccc(C(=O)NCc4ccc(Cl)cc4)cc3)c2)o1 | 5.11 |
| COc1ccc2ncn(-c3cc(O[C@H](C)c4ccccc4Cl)c(C(N)=O)s3)c2c1 | 2.04 |

| SMILES | inhibition [%] |
| --- | --- |
| COc1cc(N2CCN(C(C)C)CC2)ccc1Nc1nc(Nc2ccc(F)cc2C(=O)NC[C@@H](O)CO)c2cc[nH]c2n1 | 4.52 |
| NS(=O)(=O)c1ccc(N/N=C2\C(=O)Nc3ccc(-c4cnco4)cc32)cc1 | -1.16 |
| CN1CCN(CCCNc2nc3ccc(Oc4ccc(NC(=O)Nc5cc(C(F)(F)F)ccc5F)cc4)cc3[nH]2)CC1 | -2.3 |
| Fc1ccc(-c2ncn(C3CCNCC3)c2-c2ccnc(Oc3ccc(Oc4ccccc4)cc3)n2)cc1 | 6.45 |
| COc1cc(Nc2ncc3c(C)nc(-c4cccc(Oc5ccccc5)c4)n3n2)cc(OC)c1OC | 1.91 |
| CCc1ccc(Oc2nccc(-c3c(-c4ccc(F)cc4)ncn3C3CCNCC3)n2)cc1 | 3.65 |
| Cc1ccc(C(=O)NC(C)C)cc1-c1ccc(C(=O)NCC2CC2)cc1 | 0.37 |
| COc1cccc(-n2cnc3c(N/N=C/c4ccncc4)ncnc32)c1 | 9.07 |
| Fc1ccc(-c2ncn(C3CCNCC3)c2-c2ccnc(Oc3ccc4c(c3)OCO4)n2)cc1 | 2.25 |
| O=C(NCC1CC1)c1ccc(-c2cccc(C(=O)NC3CC3)c2)cc1 | -1.64 |
| C#Cc1cccc(Nc2ncnc3ccc(OCCCCNCCS(C)(=O)=O)cc23)c1 | 5.71 |
| NCc1ccc(-n2c(-c3nonc3N)nc3cnccc32)cc1 | 5.87 |
| O=C(Nc1n[nH]c2cc(-c3ccccc3)ccc12)C1CC1 | 5.24 |
| CCS(=O)(=O)c1ccc(OC)c(Nc2ncc(-c3cccc(-c4ccccc4F)c3)o2)c1 | -1.84 |
| CNC(=O)c1cncc(/C=C/c2c(C)cccc2C)c1 | 7.18 |
| CCC(=O)Nc1ccc(C)c(-c2ccc(C(=O)NCC3CC3)cc2)c1 | 4.06 |
| c1ccc(-c2n[nH]cc2-c2ccnc(-c3ccc(OCCN4CCOCC4)cc3)c2)nc1 | -6.26 |
